In all, about 16,000 sequences were measured (“rpm ratio (pull-down/input)”: median about 0.5, highest 2% from about 5.5 on). The list comes from a sample in which the highest values are over-represented; it also holds similar and randomly drawn sequences.
The sequences below were run against T1, MBP-FoxP3dN (Mus musculus, UniProt Q99JB6 188-423) (assay: PD-seq (MBP pull-down with sequencing); 20 mM Tris-HCl pH 7.5, 100 mM NaCl, 1.5 mM MgCl2, 0.4 uM protein, 0.1 uM dsDNA library, 30 min, room temperature, amylose pull-down; high values mean tight binding). Details: protein: recombinant; tags: His6-MBP; chain copies: 2; dsDNA, one strand shown.
T1 sequence: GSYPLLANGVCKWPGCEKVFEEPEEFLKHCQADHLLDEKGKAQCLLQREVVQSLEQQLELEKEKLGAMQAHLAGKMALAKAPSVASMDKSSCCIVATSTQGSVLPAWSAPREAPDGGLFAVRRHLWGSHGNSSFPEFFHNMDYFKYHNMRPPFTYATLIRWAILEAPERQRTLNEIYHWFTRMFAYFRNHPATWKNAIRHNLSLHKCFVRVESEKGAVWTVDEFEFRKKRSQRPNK
Method in brief: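 In Tris pH 7.5 buffer with NaCl and MgCl2, 0.4 µM His6-MBP-tagged mouse FoxP3 or FoxP1 fragment lacking the N-terminus, from E. coli, met 0.1 µM Klenow-filled double-stranded degenerate DNA library for 30 min at room temperature. Three washes on amylose resin followed capture of the complexes, then proteinase K release of DNA, PCR barcoding and Illumina sequencing. Binding is taken as pooled-replicate reads-per-million enrichment of pull-down relative to input.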

Row | Sequence | binding signal
1 | GATGATTGTTCTCCCAGCTGATGAATTTTATTGTTCGAGTAAACAAATTTTCCTAATCTTTCTGTTCAAGCGCCATCTAC | 6.02 RPM ratio (pull-down/input)
2 | GATGATTGTTCTCCCAGCTGATGAATTTGTGTGGTCGAGTAAACAAATTTTCCTAATCTTTCTGTTCAAGCGCCATCTAC | 5.5 RPM ratio (pull-down/input)
3 | GATGATTGTTCTCCCAGCTGATGAATTATTGCGATCGAGTAAACAAATTTTCCTAATCTTTCTGTTCAAGCGCCATCTAC | 1.08 RPM ratio (pull-down/input)
4 | GATGATTGTTCTCCCAGCTGATGAATTTTGCCTTTCGAGTAAACAAATTTTCCTAATCTTTCTGTTCAAGCGCCATCTAC | 5.56 RPM ratio (pull-down/input)
5 | GATGATTGTTCTCCCAGCTGATGAATTGTAGTTCTCGAGTAAACAAATTTTCCTAATCTTTCTGTTCAAGCGCCATCTAC | 1.39 RPM ratio (pull-down/input)
6 | GATGATTGTTCTCCCAGCTGATGAATTGGCCCGGTCGAGTAAACAAATTTTCCTAATCTTTCTGTTCAAGCGCCATCTAC | 0.201 RPM ratio (pull-down/input)
7 | GATGATTGTTCTCCCAGCTGATGAATTGTGCTGTTCGAGTAAACAAATTTTCCTAATCTTTCTGTTCAAGCGCCATCTAC | 3.6 RPM ratio (pull-down/input)
8 | GATGATTGTTCTCCCAGCTGATGAATTTCGGAGGTCGAGTAAACAAATTTTCCTAATCTTTCTGTTCAAGCGCCATCTAC | 0.25 RPM ratio (pull-down/input)
9 | GATGATTGTTCTCCCAGCTGATGAATTTCTATGCTCGAGTAAACAAATTTTCCTAATCTTTCTGTTCAAGCGCCATCTAC | 0.385 RPM ratio (pull-down/input)
10 | GATGATTGTTCTCCCAGCTGATGAATTATTTTTGTCGAGTAAACAAATTTTCCTAATCTTTCTGTTCAAGCGCCATCTAC | 0.947 RPM ratio (pull-down/input)
11 | GATGATTGTTCTCCCAGCTGATGAATTTCTGCACTCGAGTAAACAAATTTTCCTAATCTTTCTGTTCAAGCGCCATCTAC | 0.475 RPM ratio (pull-down/input)
12 | GATGATTGTTCTCCCAGCTGATGAATTATCTGTATCGAGTAAACAAATTTTCCTAATCTTTCTGTTCAAGCGCCATCTAC | 0.545 RPM ratio (pull-down/input)
13 | GATGATTGTTCTCCCAGCTGATGAATTATTTTATTCGAGTAAACAAATTTTCCTAATCTTTCTGTTCAAGCGCCATCTAC | 0.489 RPM ratio (pull-down/input)
14 | GATGATTGTTCTCCCAGCTGATGAATTTGGTCCGTCGAGTAAACAAATTTTCCTAATCTTTCTGTTCAAGCGCCATCTAC | 0.363 RPM ratio (pull-down/input)
15 | GATGATTGTTCTCCCAGCTGATGAATTGATTTGATCGAGTAAACAAATTTTCCTAATCTTTCTGTTCAAGCGCCATCTAC | 0.64 RPM ratio (pull-down/input)
16 | GATGATTGTTCTCCCAGCTGATGAATTCATTTGCTCGAGTAAACAAATTTTCCTAATCTTTCTGTTCAAGCGCCATCTAC | 2.92 RPM ratio (pull-down/input)

Row | Sequence | binding signal
17 | GATGATTGTTCTCCCAGCTGATGAATTCGATGCATCGAGTAAACAAATTTTCCTAATCTTTCTGTTCAAGCGCCATCTAC | 1.84 RPM ratio (pull-down/input)
18 | GATGATTGTTCTCCCAGCTGATGAATTTTTCTACTCGAGTAAACAAATTTTCCTAATCTTTCTGTTCAAGCGCCATCTAC | 0.279 RPM ratio (pull-down/input)
19 | GATGATTGTTCTCCCAGCTGATGAATTCAAACATTCGAGTAAACAAATTTTCCTAATCTTTCTGTTCAAGCGCCATCTAC | 1.12 RPM ratio (pull-down/input)
20 | GATGATTGTTCTCCCAGCTGATGAATTAGGTTGGTCGAGTAAACAAATTTTCCTAATCTTTCTGTTCAAGCGCCATCTAC | 1.62 RPM ratio (pull-down/input)
21 | GATGATTGTTCTCCCAGCTGATGAATTAAGCGCCTCGAGTAAACAAATTTTCCTAATCTTTCTGTTCAAGCGCCATCTAC | 1.4 RPM ratio (pull-down/input)
22 | GATGATTGTTCTCCCAGCTGATGAATTTCACGAATCGAGTAAACAAATTTTCCTAATCTTTCTGTTCAAGCGCCATCTAC | 0.212 RPM ratio (pull-down/input)
23 | GATGATTGTTCTCCCAGCTGATGAATTCAGACATTCGAGTAAACAAATTTTCCTAATCTTTCTGTTCAAGCGCCATCTAC | 0.869 RPM ratio (pull-down/input)
24 | GATGATTGTTCTCCCAGCTGATGAATTCGTTAGTTCGAGTAAACAAATTTTCCTAATCTTTCTGTTCAAGCGCCATCTAC | 2.91 RPM ratio (pull-down/input)
25 | GATGATTGTTCTCCCAGCTGATGAATTCTAATCATCGAGTAAACAAATTTTCCTAATCTTTCTGTTCAAGCGCCATCTAC | 0.567 RPM ratio (pull-down/input)
26 | GATGATTGTTCTCCCAGCTGATGAATTAGTTTACTCGAGTAAACAAATTTTCCTAATCTTTCTGTTCAAGCGCCATCTAC | 5.83 RPM ratio (pull-down/input)
27 | GATGATTGTTCTCCCAGCTGATGAATTTTGCTTGTCGAGTAAACAAATTTTCCTAATCTTTCTGTTCAAGCGCCATCTAC | 5.89 RPM ratio (pull-down/input)
28 | GATGATTGTTCTCCCAGCTGATGAATTGTGGGGGTCGAGTAAACAAATTTTCCTAATCTTTCTGTTCAAGCGCCATCTAC | 0.783 RPM ratio (pull-down/input)
29 | GATGATTGTTCTCCCAGCTGATGAATTGCCTGTGTCGAGTAAACAAATTTTCCTAATCTTTCTGTTCAAGCGCCATCTAC | 0.881 RPM ratio (pull-down/input)
30 | GATGATTGTTCTCCCAGCTGATGAATTCTGCAATTCGAGTAAACAAATTTTCCTAATCTTTCTGTTCAAGCGCCATCTAC | 4.83 RPM ratio (pull-down/input)
31 | GATGATTGTTCTCCCAGCTGATGAATTCTCTACTTCGAGTAAACAAATTTTCCTAATCTTTCTGTTCAAGCGCCATCTAC | 0.233 RPM ratio (pull-down/input)
32 | GATGATTGTTCTCCCAGCTGATGAATTACGGCCATCGAGTAAACAAATTTTCCTAATCTTTCTGTTCAAGCGCCATCTAC | 1.15 RPM ratio (pull-down/input)

Reference: article PMC12820563, “FoxP3 forms a head-to-head dimer in vivo and stabilizes its multimerization on adjacent microsatellites”
